Results on six molecules are retold here after PubChem BioAssay.

A short description of the test: probe aLefty1 binding on compound microarray – biochemical, small-molecule microarray, 635/667 nm fluorescence, primary screen (AID 1153).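 Also: score merges spot fluorescence with signal-to-noise ratio from the scanned slide images.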 The conditions noted are these: higher = more signal.
`CO[C@H]1COC(=O)[C@H](C)COC(=O)[C@H](C)NC(=O)CC=C[C@H]1C` showed a composite z-score of -0.101.
Then `COC(=O)[C@H](C)NC(=O)CCC1CC(OC(=O)NCc2ccc3c(c2)OCO3)CC2(CCCC(COC(=O)NCCCN3CCCC3=O)O2)O1` (stereo partly specified), with 0.0326.
Then `COc1ccc(COC(=O)NN=C2C[C@@H](O)[C@@H](O)[C@@H]3[C@@H]4C(=O)N(C[C@@H]5CCCO5)C(=O)[C@@H]4CC[C@@H]23)cc1`, with -0.235; and `COc1ccc(COC(=O)NN=C2C[C@@H](O)[C@@H](O)[C@@H]3[C@@H]4C(=O)N(C(C)(C)C)C(=O)[C@@H]4CC[C@@H]23)cc1`, with -0.328.
Then `CCOC(=O)[C@H](CC(C)C)NC(=O)CCC1CC(OC(=O)NCc2ccc3c(c2)OCO3)CC2(CCCC(COC(=O)NCc3ccccc3)O2)O1` (stereo partly specified), with 0.0004.
`CC(C)[C@H](NC(=O)OC(C)(C)C)[C@@H](O)CC(=O)C(C)(C)C` returned a composite z-score of -0.267.
